For assay [1], the target named is Guanine nucleotide-binding protein G(i) subunit alpha-1 (Homo sapiens) (UniProt P63096). The assay is described as follows: qHTS Assay for Inhibitors of RGS12 GoLoco Motif Activity (Green Fluorophore) (AID 879).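 Note: negative values mean loss of peptide binding seen as reduced polarization.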 Put shortly: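 Fluorescence polarization assay: 50 nM Gαi1 with 10 nM FITC-labeled RGS12 GoLoco peptide in 10 mM Tris pH 7.5, 150 mM NaCl, 0.1 mM GDP, 0.05% NP40, 10 min at room temperature with compound.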
(In qHTS, concentration-response curves come from the screen itself.)

The target in assay [2] is Cytochrome P450 3A4 (Homo sapiens) (UniProt P08684). The assay is described as follows: qHTS Assay for Inhibitors and Substrates of Cytochrome P450 3A4 (AID 884). Note: series mostly up to about 57 µM; nearly all actives have a fitted effect of over 50% in size. Put shortly:
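20 nM human CYP3A4 with 25 uM Luciferin-PPXE (at KM) in 200 mM KPO4, preincubated 10 min with compound; NADPH regeneration started a 60 min RT reaction. Luciferin detected by luminescence, normalized to 57 uM ketoconazole as full inhibition.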

Assay [3] in a line: Confirmation and Secondary Assay for Modulators of Hemoglobin Beta Chain Splicing at IVS2 705 locus (AID 930).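 Note: HeLa cells stably expressing the EGFP-705 splicing reporter; series mostly up to about 46 µM.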 A digest of the protocol: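 Assay measures total GFP intensity per well in HeLa EGFP-705 cells after 2 days with compound; mis-splicing normally truncates EGFP, so fluorescence indicates corrected splicing.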
In assay [4] the target is Muscarinic acetylcholine receptor M1 (Rattus norvegicus) (UniProt P08482). Put plainly: qHTS Assay for Antagonists of Acetylcholine Muscarinic M1 Receptor: Measurement of IP-One Response (AID 944). Note: nearly all actives have a fitted effect of over 75% in size. A digest of the protocol:
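CHO cells stably expressing rat M1, pretreated 10 min with compound, then stimulated 30 min with carbachol at EC80 (200 nM) in LiCl-containing buffer pH 7.4; IP1 accumulation read by HTRF competition (665/620 nm).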

Assay [5] concerns the target Pyruvate kinase (Leishmania mexicana) (UniProt Q27686). The assay is described as follows: qHTS Validation Assay for Inhibitors of Leishmania Mexicana Pyruvate Kinase (AID 945). Put shortly: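 Pyruvate kinase activity of E451W LmPYK (0.2 nM) was followed as ATP output after 1 h at room temperature with 0.5 mM PEP and 0.1 mM ADP, detected by PKLight luminescence.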
Assay [6] concerns the target Cytochrome P450 2C9 (Homo sapiens) (UniProt P11712). The assay is described as follows: qHTS Assay for Inhibitors and Substrates of Cytochrome P450 2C9 (AID 883). Note: nearly all actives have a fitted effect of over 60% in size. Put shortly:
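10nM CYP2C9 + 100uM Luciferin-H (=KM), 25mM KPO4; cpd 10 min 37C; NADPH regen, 60 min 37C; stop/detect with P450 Glo-Buffer 20 min; luminescence. Norm. to 57uM sulphaphenazole as full inhibition.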

Assay [7] concerns the target Cytochrome P450 2D6 (Homo sapiens) (UniProt P10635). Put plainly: qHTS Assay for Inhibitors and Substrates of Cytochrome P450 2D6 (AID 891). Note: nearly all actives have a fitted effect of over 60% in size. Note: potency is the fitted concentration of half-maximal effect. A digest of the protocol:
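Human CYP2D6 (5 nM) with 30 uM Luciferin-ME EGE (at Km) in 100 mM KPO4, compound preincubated 10 min, then NADPH regeneration system for 60 min at room temperature. Luciferin read by luminescence; normalized to 1.43 uM quinidine.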

Assay [8] in a line: Cellular Toxicity (caspase-3) N2a (AID 665).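 Note: compound exposure lasted 16 h at 37 °C before readout.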 A digest of the protocol:
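Mouse N2a neuroblastoma cells, 1500 per well, treated 16 h at 37 °C in complete medium; caspase-3/7 activity by Caspase-Glo luminescence after 1 h. Normalized to DMSO and 10 uM staurosporine; AC50 from Hill fits.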

Assay [9] is described as follows: Cellular Toxicity (caspase-3) NIH 3T3 (AID 666).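 Note: caspase signal read after 16 h compound exposure.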 A digest of the protocol: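 Mouse NIH 3T3 fibroblasts (1000/well) treated 16 h at 37 C; caspase-3/7 activity measured by Caspase-Glo 3/7 luminescence after 20 min. Normalized to DMSO and 100 uM tamoxifen; AC50 from Hill fits.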
A short description of assay [10]: Cellular Toxicity (caspase-3) Renal Proximal Tubule (AID 667).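 Note: cells exposed to compound for 16 hours at 37 °C before detection.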 A digest of the protocol:
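In qHTS format, rat primary proximal tubule cells seeded at 1000 per well are exposed to compounds for 16 hours at 37 °C. An increase in Caspase-Glo 3/7 luminescence indicates caspase activation.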

The nature of assay [11]: Cell Viability - LYMP2-001 (AID 921).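 Note: series mostly up to about 92 µM; cells exposed to compound for 24 h at 37 °C; nearly all actives have a fitted effect of over 70% in size.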 A digest of the protocol: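 qHTS, 1536-well; lymphoblastoid cells, 24 hr compound, 37 C; ATP by CellTiter-Glo, 30 min RT; luminescence; Hill-fit AC50.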
Assay [12] is described as follows: MultiTox-Fluor Cytotoxicity Assay - LYMP1-001 - Dead Cells (AID 946). Note: potency is the fitted concentration of half-maximal effect. Put shortly: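 Cytotoxicity as increased dead-cell protease fluorescence (bis-AAF-R110, 485/520 nm), read 60 min after MultiTox-Fluor reagent. Human lymphoblastoid line exposed 16 h; Hill-fitted AC50, with DMSO as 0% and 15 uM tetraoctylammonium bromide as 100%.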
Assay [13] is described as follows: MultiTox-Fluor Cytotoxicity Assay - LYMP1-001 - Live Cells (AID 947). Note: potency is the fitted concentration of half-maximal effect.
The target in assay [14] is Cytochrome P450 3A4 (Homo sapiens) (UniProt P08684). Put plainly: qHTS Assay for Activators of Cytochrome P450 3A4 (AID 885). Note: nearly all actives have a fitted effect of over 65% in size. A digest of the protocol: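 Signal was normalized against complete inhibition by 57 uM ketoconazole. The reaction used 20nM CYP3A4 with 25uM Luciferin-PPXE, 10-min compound preincubation and a 60-min NADPH-supported step at RT.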
The target in assay [15] is Cytochrome P450 2C19 (Homo sapiens) (UniProt P33261). Put plainly: qHTS Assay for Inhibitors and Substrates of Cytochrome P450 2C19 (AID 899). Note: nearly all actives have a fitted effect of over 60% in size. A digest of the protocol: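 Luminescent read-out of luciferin formed from Luciferin-H EGE (10uM, equal to KM). Enzyme 5nM in 50mM KPO4; compound added, 10 min at 37C, then NADPH regenerating system for 60 min at 37C. Full inhibition defined by 57uM ketoconazole.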

Assay [16] deals with Muscarinic acetylcholine receptor M1 (Rattus norvegicus) (UniProt P08482). Put plainly: qHTS Assay for Antagonists of Acetylcholine Muscarinic M1 Receptor: Kinetic Measurement of Intracellular Calcium Response (AID 943). Note: series mostly up to about 35 µM; nearly all actives have a fitted effect of over 75% in size. Put shortly: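 CHO cells expressing rat M1 receptor, Fluo-4 loaded, preincubated 10 min with compound, then stimulated with EC80 carbachol (100 nM final). Kinetic calcium fluorescence over 4 min; response taken as peak over basal signal.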

Several values for one entry are separate records, joined by “and”; a condition that tells them apart may be missing. Identical values can stand only once. Records with an inconclusive call do not appear. A structure can be active in one record and inactive in another. Activity calls are given as the source filed them. Calls come from the whole dose curve; as a rule, active = well fitted curve in the direction sought with a large enough effect; inconclusive = small, poorly fitted or top-dose-only effect, or another doubt; inactive = no such curve, though single readings can be large; an effect the other way counts as inactive or inconclusive.

Chain of Cytochrome P450 2D6 (Homo sapiens) (P10635 whole entry, looked up): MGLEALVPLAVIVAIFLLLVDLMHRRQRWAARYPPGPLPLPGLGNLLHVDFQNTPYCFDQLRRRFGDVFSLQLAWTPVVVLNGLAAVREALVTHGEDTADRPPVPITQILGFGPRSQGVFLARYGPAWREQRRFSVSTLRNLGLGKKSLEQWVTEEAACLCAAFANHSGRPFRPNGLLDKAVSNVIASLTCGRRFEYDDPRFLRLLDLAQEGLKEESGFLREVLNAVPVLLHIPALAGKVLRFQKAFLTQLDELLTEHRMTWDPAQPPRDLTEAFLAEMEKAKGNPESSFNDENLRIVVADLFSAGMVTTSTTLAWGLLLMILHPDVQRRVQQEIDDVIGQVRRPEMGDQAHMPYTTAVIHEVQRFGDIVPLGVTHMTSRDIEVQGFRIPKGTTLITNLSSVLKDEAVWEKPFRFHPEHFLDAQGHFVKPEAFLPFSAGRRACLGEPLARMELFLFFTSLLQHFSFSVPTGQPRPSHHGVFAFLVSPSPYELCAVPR
Chain of Cytochrome P450 3A4 (Homo sapiens) (P08684 whole entry, looked up): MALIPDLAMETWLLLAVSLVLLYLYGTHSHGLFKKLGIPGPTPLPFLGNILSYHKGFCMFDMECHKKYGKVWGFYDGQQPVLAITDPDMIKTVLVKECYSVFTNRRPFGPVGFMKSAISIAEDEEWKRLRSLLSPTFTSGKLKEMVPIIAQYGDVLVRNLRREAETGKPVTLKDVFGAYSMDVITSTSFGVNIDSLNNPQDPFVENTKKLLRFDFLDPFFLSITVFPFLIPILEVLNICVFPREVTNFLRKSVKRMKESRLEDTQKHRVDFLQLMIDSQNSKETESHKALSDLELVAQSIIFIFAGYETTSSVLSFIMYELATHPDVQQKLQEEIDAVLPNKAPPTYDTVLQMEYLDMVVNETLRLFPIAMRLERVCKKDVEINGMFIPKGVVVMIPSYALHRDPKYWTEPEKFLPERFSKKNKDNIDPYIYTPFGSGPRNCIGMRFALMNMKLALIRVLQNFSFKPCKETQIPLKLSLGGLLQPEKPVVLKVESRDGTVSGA
Chain of Pyruvate kinase (Leishmania mexicana) (Q27686 2-499 E452W): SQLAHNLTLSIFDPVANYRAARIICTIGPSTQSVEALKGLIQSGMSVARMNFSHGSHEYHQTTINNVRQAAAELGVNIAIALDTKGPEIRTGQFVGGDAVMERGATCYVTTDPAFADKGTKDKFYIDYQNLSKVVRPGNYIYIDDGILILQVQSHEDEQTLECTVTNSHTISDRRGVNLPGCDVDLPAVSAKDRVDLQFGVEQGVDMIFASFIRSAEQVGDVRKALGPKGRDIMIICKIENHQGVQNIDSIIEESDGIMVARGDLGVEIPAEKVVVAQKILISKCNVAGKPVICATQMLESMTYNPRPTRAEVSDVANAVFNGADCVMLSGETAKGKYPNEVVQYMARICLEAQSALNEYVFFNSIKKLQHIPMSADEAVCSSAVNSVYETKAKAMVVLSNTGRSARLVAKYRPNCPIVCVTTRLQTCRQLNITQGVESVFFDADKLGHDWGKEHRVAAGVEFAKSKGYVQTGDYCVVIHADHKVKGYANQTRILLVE
Chain of Cytochrome P450 2C9 (Homo sapiens) (P11712 whole entry, looked up): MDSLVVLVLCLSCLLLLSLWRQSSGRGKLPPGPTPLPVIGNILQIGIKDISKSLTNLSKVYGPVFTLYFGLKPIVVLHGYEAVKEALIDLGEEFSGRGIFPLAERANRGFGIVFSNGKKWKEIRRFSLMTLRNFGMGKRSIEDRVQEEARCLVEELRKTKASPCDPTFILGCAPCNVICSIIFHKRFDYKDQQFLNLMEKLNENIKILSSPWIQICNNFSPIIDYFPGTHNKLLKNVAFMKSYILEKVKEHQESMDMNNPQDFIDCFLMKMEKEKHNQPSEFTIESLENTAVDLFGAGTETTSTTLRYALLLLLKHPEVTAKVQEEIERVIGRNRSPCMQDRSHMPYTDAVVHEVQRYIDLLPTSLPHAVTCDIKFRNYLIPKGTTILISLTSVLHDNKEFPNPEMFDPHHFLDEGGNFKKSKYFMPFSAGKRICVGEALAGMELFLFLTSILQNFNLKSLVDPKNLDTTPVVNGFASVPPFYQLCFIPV
Chain of Guanine nucleotide-binding protein G(i) subunit alpha-1 (Homo sapiens) (P63096 whole entry, looked up): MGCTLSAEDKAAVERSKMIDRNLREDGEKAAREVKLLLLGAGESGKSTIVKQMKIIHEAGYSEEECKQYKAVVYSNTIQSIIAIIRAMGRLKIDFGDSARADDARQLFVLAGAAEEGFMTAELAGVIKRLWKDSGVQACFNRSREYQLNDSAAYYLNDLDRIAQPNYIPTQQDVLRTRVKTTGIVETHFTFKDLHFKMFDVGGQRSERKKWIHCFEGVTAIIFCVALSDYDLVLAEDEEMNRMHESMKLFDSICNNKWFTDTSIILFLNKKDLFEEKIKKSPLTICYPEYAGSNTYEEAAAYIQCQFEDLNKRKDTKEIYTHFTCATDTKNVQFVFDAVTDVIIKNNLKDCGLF
Chain of Muscarinic acetylcholine receptor M1 (Rattus norvegicus) (P08482 whole entry, looked up): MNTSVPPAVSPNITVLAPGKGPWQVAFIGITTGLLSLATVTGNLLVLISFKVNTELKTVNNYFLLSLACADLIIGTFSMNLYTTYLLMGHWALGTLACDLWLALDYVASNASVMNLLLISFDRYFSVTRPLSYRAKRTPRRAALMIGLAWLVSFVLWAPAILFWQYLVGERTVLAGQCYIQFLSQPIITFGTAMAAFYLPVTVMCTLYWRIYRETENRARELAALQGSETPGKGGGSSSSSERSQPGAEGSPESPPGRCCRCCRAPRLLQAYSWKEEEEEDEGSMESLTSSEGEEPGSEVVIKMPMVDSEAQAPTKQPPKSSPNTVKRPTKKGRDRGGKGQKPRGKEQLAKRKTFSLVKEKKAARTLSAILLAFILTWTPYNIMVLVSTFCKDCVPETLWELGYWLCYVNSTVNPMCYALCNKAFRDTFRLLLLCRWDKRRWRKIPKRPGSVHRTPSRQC
Chain of Cytochrome P450 2C19 (Homo sapiens) (P33261 whole entry, looked up): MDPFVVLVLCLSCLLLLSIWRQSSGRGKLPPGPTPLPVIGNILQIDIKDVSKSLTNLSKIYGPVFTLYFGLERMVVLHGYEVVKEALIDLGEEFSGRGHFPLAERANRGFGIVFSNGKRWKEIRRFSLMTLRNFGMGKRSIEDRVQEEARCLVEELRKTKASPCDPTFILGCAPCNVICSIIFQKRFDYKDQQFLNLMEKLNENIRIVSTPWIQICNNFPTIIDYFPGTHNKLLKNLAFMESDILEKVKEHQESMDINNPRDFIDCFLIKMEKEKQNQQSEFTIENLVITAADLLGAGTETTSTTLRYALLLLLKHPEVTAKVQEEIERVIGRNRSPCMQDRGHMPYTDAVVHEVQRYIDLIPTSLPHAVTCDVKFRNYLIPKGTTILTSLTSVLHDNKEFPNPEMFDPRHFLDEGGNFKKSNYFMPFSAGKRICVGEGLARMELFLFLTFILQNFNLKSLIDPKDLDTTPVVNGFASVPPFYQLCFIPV

On to `CCN(CC)CCNC(=O)c1cc(Cl)c(N)cc1OC`, for which the compound was classed as inactive in assay [1] and in assay [5]. Also, the Potency entry in [2], in [3] and in [4] was “inactive” in each case.

With `NC(N)=NCCC[C@H](N)C(=O)O`, the compound was classed as inactive in assay [1] and in assay [5]. The Potency result in assay [6], in assay [7] and in [4] was “inactive” each time.

`[Cl][In]([Cl])[Cl]`: the compound was classed as inactive in assay [8], in assay [9], in assay [10] and in assay [11]. For the same compound, the Potency result in assay [2], in [12] and in assay [13] was “inactive” each time.

With `Cc1c(O)cccc1C(=O)N[C@@H](CSc1ccccc1)[C@H](O)CN1C[C@H]2CCCC[C@H]2C[C@H]1C(=O)NC(C)(C)C`, the result in [8], in [9] and in assay [10] was inactive. For the same compound, the Potency in assay [12] is 31.6 µM (active); in [13] it was 39.8 µM (active).

For the compound `Cc1cc2nc3c(=O)[nH]c(=O)nc-3n(C[C@H](O)[C@H](O)[C@H](O)CO)c2cc1C`, the call in [8], in assay [9], in [10], in [14] and in assay [11] was inactive. Also, the Potency in assay [12] was 39.8 µM (active). Further, in assay [13], the Potency entry was “inactive”.

`Oc1cccc(O)c1`: the call in [8], in assay [9], in [10], in assay [14] and in [11] was inactive. Moreover, the Potency entry in [3] and in assay [12] was “inactive” throughout.

For the compound `NCCNCCNCCN`, the result in assay [8], in assay [9], in assay [10] and in assay [11] was inactive. The Potency entry in assay [12] and in assay [13] was “inactive” each time.

For `NCCNCCNCCNCCN`, the call in assay [8], in assay [9], in [10] and in [11] was inactive. The Potency entry in [2], in assay [12] and in assay [13] was “inactive” each time.

With `CC(C)C(=O)c1c(C(C)C)nn2ccccc12`, the compound was classed as inactive in [1] and in [5]. Also, the Potency result in [6], in assay [15], in assay [16] and in [4] was “inactive” each time. Further, the Potency entry in assay [7] was “inactive and 39.8 nM (active)”.

With `Nc1cc(=O)[nH]c(N)n1`, the compound was classed as inactive in assay [1] and in assay [5]. In addition, the Potency entry in assay [6], in assay [7], in [15], in assay [16] and in assay [4] was “inactive” each time.

For the compound `C[C@]12C[C@H](O)[C@H]3[C@@H](CCC4=CC(=O)CC[C@@]43C)[C@@H]1CC[C@@H]2C(=O)CO`, the call in assay [8], in [9], in assay [10], in [11] and in assay [5] was inactive. The Potency result in [16], in [4], in [12] and in [13] was “inactive” each time.

Take `CC1(C)[C@@H]2CC[C@@]1(C)C(=O)C2`: the outcome in [8], in [9], in assay [10] and in [11] was inactive. The Potency entry in [2], in assay [12] and in assay [13] was “inactive” each time.

`C#CCN(C)Cc1ccccc1`: the outcome in assay [1] and in assay [5] was inactive. Also, the Potency result in assay [2], in assay [16] and in assay [4] was “inactive” throughout.

Take `O=C1c2c(O)cccc2Cc2cccc(O)c21`: the compound was called inactive in [8], in [9], in assay [10] and in assay [11]. Also, the Potency entry in assay [3], in assay [12] and in assay [13] was “inactive” throughout.

Take `O=C1O[C@H]([C@@H](O)CO)C(O)=C1O`: the result in assay [8], in assay [9], in [10] and in assay [11] was inactive. Besides, the Potency entry in assay [2], in assay [12] and in assay [13] was “inactive” throughout.

For the origin of these results see PubChem BioAssay (NCATS).
